According to PubChem BioAssay AID1159580 (chemical genetic matrix, 2015):
Screen size: about 5,500 compounds; about 2,000 (36%) were called active. About 18% were inconclusive and are not listed. Cut-off read from the data, not from the text of the source: active = normalized growth mostly below about 0.91 (no sharp cut-off); inconclusive = no clear call, values can overlap the other calls; inactive = mostly above about 0.92. This is one part of the list.

Assay: chemical genetic growth profiling, strain panel (AID 1159580);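 note: tested at 20 µM; growth read once vehicle control cultures reached saturation at 30 °C; 1 = growth at the plate median or of vehicle wells; lower values mean less growth of the strain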
Details: S. cerevisiae deletion strains, growth OD

Measured: normalized growth

CC(=O)O[C@@H]1c2c(ccc3ccc(=O)oc23)OC(C)(C)[C@@H]1OC(=O)CC(C)C
inactive: locus YAL021C, strain ccr4, hits give low values 1.03 | locus YAL026C, strain drs2, hits give low values 0.993 | locus YAL030W, strain snc1, hits give low values 1 | locus YBL061C, strain skt5, hits give low values 0.992 | locus YBR009C, strain hhf1, hits give low values 1.05 | locus YBR021W, strain FUR4, hits give low values 1.02 | locus YBR023C, strain chs3, hits give low values 0.991 | locus YBR171W, strain sec66, hits give low values 0.974 | locus YBR229C, strain ROT2, hits give low values 0.993 | locus YBR231C, strain swc5, hits give low values 1 | locus YBR279W, strain paf1, hits give low values 1.02 | locus YCL011C, strain gbp2, hits give low values 1.01 | locus YCL016C, strain dcc1, hits give low values 1 | locus YCL029C, strain bik1, hits give low values 1.03 | locus YCL061C, strain MRC1, hits give low values 1 | locus YCL069W, strain vba3, hits give low values 1.01 | locus YCR088W, strain abp1, hits give low values 0.997 | locus YDL005C, strain med2, hits give low values 0.995 | locus YDL035C, strain GPR1, hits give low values 1.01 | locus YDL040C, strain nat1, hits give low values 1.01 | locus YDL074C, strain BRE1, hits give low values 1.01 | locus YDL101C, strain DUN1, hits give low values 1 | locus YDL134C, strain PPH21, hits give low values 0.977 | locus YDL185W, strain tfp1, hits give low values 1.03 | locus YDL192W, strain arf1, hits give low values 1 | locus YDR001C, strain nth1, hits give low values 1.01 | locus YDR069C, strain doa4, hits give low values 1 | locus YDR101C, strain arx1, hits give low values 1.05 | locus YDR159W, strain sac3, hits give low values 0.974 | locus YDR162C, strain NBP2, hits give low values 0.976 | locus YDR195W, strain ref2 1.07 | locus YDR297W, strain sur2, hits give low values 0.994 | locus YDR318W, strain mcm21, hits give low values 0.978 | locus YDR334W, strain swr1, hits give low values 1.01 | locus YDR335W, strain msn5, hits give low values 1.02 | locus YDR388W, hits give low values 1.01 | locus YDR502C, strain sam2, hits give low values 1 | locus YEL003W, strain gim4, hits give low values 1.02 | locus YEL037C, strain rad23, hits give low values 1.01 | locus YEL061C, strain CIN8 (second series), hits give low values 1.01 | locus YEL061C, strain CIN8, hits give low values 0.978 | locus YER015W, strain faa2, hits give low values 1.01 | locus YER016W, strain bim1, hits give low values 0.995 | locus YER110C, hits give low values 1.03 | locus YER111C, strain swi4, hits give low values 1 | locus YER155C, strain BEM2 (second series), hits give low values 0.972 | locus YER155C, strain BEM2, hits give low values 1 | locus YER167W, strain BCK2, hits give low values 1 | locus YFR010W, strain ubp6, hits give low values 1.03 | locus YGL078C, strain dbp3, hits give low values 1.02 | locus YGL086W, strain mad1, hits give low values 1.03 | locus YGL167C, strain pmr1, hits give low values 0.989 | locus YGL173C, strain kem1, hits give low values 0.987 | locus YGL227W, strain vid30, hits give low values 1 | locus YGL240W, strain doc1, hits give low values 1.02 | locus YGL248W, strain PDE1, hits give low values 0.994 | locus YGL253W, strain hxk2, hits give low values 0.986 | locus YGR078C, strain PAC10, hits give low values 1 | locus YGR135W, strain pre9, hits give low values 1 | locus YGR252W, strain gcn5, hits give low values 1 | locus YHR013C, strain ard1, hits give low values 1.01 | locus YHR027C, strain rpn1, hits give low values 0.999 | locus YHR030C, strain SLT2, hits give low values 0.988 | locus YHR079C, strain IRE1 (second series), hits give low values 1.01 | locus YHR094C, strain hxt1, hits give low values 1.01 | locus YHR129C, strain ARP1, hits give low values 0.993 | locus YHR142W, strain chs7, hits give low values 0.99 | locus YHR200W, strain rpn10, hits give low values 1.03 | locus YIL066C, strain RNR3, hits give low values 0.982 | locus YIL073C, strain SPO22, hits give low values 1.01 | locus YIL125W, strain kgd1, hits give low values 1.02 | locus YIR030C, strain dcg1, hits give low values 1 | locus YJL092W, strain hpr5, hits give low values 0.998 | locus YJL095W, strain BCK1 (second series), hits give low values 0.995 | locus YJL095W, strain BCK1, hits give low values 0.94 | locus YJL115W, strain asf1, hits give low values 1.01 | locus YJL129C, strain trk1, hits give low values 0.918 | locus YJL134W, strain LCB3, hits give low values 0.994 | locus YJL154C, strain vps35, hits give low values 1.01 | locus YJL164C, strain tpk1, hits give low values 1.02 | locus YJL166W, strain qcr8, hits give low values 0.961 | locus YJL168C, strain set2, hits give low values 1.02 | locus YJL187C, strain SWE1 (second series), hits give low values 1 | locus YJL187C, strain SWE1, hits give low values 0.996 | locus YJR043C, strain POL32, hits give low values 1.03 | locus YKL009W, strain mrt4, hits give low values 1.01 | locus YKL068W, hits give low values 0.996 | locus YKL085W, strain MDH1 (second series), hits give low values 0.988 | locus YKL085W, strain MDH1, hits give low values 0.988 | locus YKL160W, strain elf1, hits give low values 0.928 | locus YKL190W, strain CNB1, hits give low values 0.989 | locus YKR001C, strain vps1, hits give low values 1.01 | locus YKR026C, strain gcn3, hits give low values 0.998 | locus YKR091W, strain srl3, hits give low values 0.997 | locus YLL001W, strain dnm1, hits give low values 0.957 | locus YLL026W, hits give low values 1 | locus YLL041C, strain sdh2, hits give low values 1 | locus YLR027C, strain aat2, hits give low values 0.999 | locus YLR039C, strain RIC1, hits give low values 0.921 | locus YLR058C, strain SHM2, hits give low values 0.982 | locus YLR102C, strain apc9, hits give low values 1.01 | locus YLR221C, strain rsa3, hits give low values 0.979 | locus YLR258W, strain gsy2, hits give low values 1.01 | locus YLR262C, strain YPT6, hits give low values 0.889 | locus YLR268W, strain sec22, hits give low values 1.03 | locus YLR320W, strain mms22, hits give low values 0.918 | locus YLR330W, strain CHS5, hits give low values 1 | locus YLR342W, strain FKS1 (second series), hits give low values 1 | locus YLR342W, strain FKS1, hits give low values 0.98 | locus YLR357W, strain rsc2, hits give low values 1.07 | locus YLR370C, strain arc18, hits give low values 1 | locus YLR371W, strain rom2, hits give low values 1.02 | locus YLR384C, strain iki3, hits give low values 1.01 | locus YLR418C, strain cdc73, hits give low values 0.947 | locus YML016C, strain PPZ1, hits give low values 0.992 | locus YML032C, strain rad52, hits give low values 0.992 | locus YML120C, strain ndi1, hits give low values 0.989 | locus YML124C, strain tub3, hits give low values 1 | locus YMR058W, strain fet3, hits give low values 1 | locus YMR078C, strain ctf18, hits give low values 1 | locus YMR125W, strain sto1, hits give low values 0.976 | locus YMR129W, hits give low values 1 | locus YMR205C, strain PFK2, hits give low values 0.878 | locus YMR223W, strain ubp8, hits give low values 0.986 | locus YMR231W, strain pep5, hits give low values 1 | locus YMR263W, strain SAP30, hits give low values 0.996 | locus YMR307W, strain GAS1, hits give low values 0.848 | locus YNL067W, strain RPL9B, hits give low values 0.998 | locus YNL209W, strain ssb2, hits give low values 1.01 | locus YNL233W, strain BNI4, hits give low values 1.02 | locus YNL248C, strain rpa49, hits give low values 0.952 | locus YNL250W, strain rad50, hits give low values 1.02 | locus YNL271C, strain bni1, hits give low values 0.999 | locus YNL298W, strain CLA4, hits give low values 1.02 | locus YNL307C, strain MCK1, hits give low values 1.01 | locus YNL322C, strain KRE1 (second series), hits give low values 1.01 | locus YNL322C, strain KRE1, hits give low values 0.995 | locus YNR049C, strain mso1, hits give low values 1.01 | locus YNR052C, strain pop2, hits give low values 1 | locus YOL012C, strain htz1 0.997 | locus YOL147C, strain pex11, hits give low values 1 | locus YOR001W, strain rrp6, hits give low values 1.03 | locus YOR061W, strain CKA2, hits give low values 0.985 | locus YOR069W, strain VPS5, hits give low values 0.992 | locus YOR070C, strain gyp1, hits give low values 1 | locus YOR080W, strain dia2, hits give low values 1.02 | locus YOR083W, strain WHI5, hits give low values 0.949 | locus YOR106W, strain vam3, hits give low values 0.968 | locus YOR136W, strain idh2, hits give low values 1.03 | locus YOR144C, strain elg1, hits give low values 1.01 | locus YOR184W, strain ser1, hits give low values 0.921 | locus YOR265W, strain rbl2, hits give low values 1.01 | locus YOR270C, strain vph1, hits give low values 0.883 | locus YOR290C, strain snf2, hits give low values 1 | locus YOR316C, strain cot1, hits give low values 1.01 | locus YPL051W, strain arl3, hits give low values 0.951 | locus YPL078C, strain atp4, hits give low values 0.93 | locus YPL106C, strain sse1, hits give low values 1.06 | locus YPL240C, strain hsp82, hits give low values 1 | locus YPL241C, strain CIN2, hits give low values 0.973 | locus YPR119W, strain clb2, hits give low values 1 | locus YPR141C, strain kar3, hits give low values 0.994 | locus YPR163C, strain tif3, hits give low values 1.01 | locus YPR167C, strain met16, hits give low values 1.01 | strain wtn01, hits give low values 1.04
active: locus YDR137W, strain rgp1, hits give low values 0.796 | locus YDR392W, strain spt3, hits give low values 0.591 | locus YLR262C, strain YPT6 (second series), hits give low values 0.794 | locus YNL071W, strain lat1, hits give low values 0.882
